# In PubChem BioAssay (NCATS):
# Inconclusive results are not listed. Calls of active or inactive are those of the source. Calls come from the whole dose curve; as a rule, active = well fitted inhibition curve with a large enough effect; inconclusive = small, poorly fitted or top-dose-only effect; inactive = no such curve, though single readings can be large or run the other way.
# Test: qHTS Screen of the MIPE 4.0 Collection Against Ewings Sarcoma (TC32) (AID 1259256); note: nearly all actives have a fitted effect of over 45% in size
# Settings: TC32 Ewing sarcoma viability, CellTiter-Glo, 48 h; series mostly up to 45.8 µM
# Excerpt: There is a large unmet medical need for treatments for Ewing sarcoma, a pediatric sarcoma. We sought to identify compounds that inhibited Ewing sarcoma cells in vitro with the goal to then test promising drugs in two drug combinations in vitro to look for synergistic drug combinations. Promising combinations would then proceed to additional validation, including in vivo testing.
# Using the NCATS developed oncology compound library called the Mechanism of Interrogation Plate (MIPE), four Ewing sarcoma cell lines were evaluated (TC32, TC71, RDES, EW8). Compounds, in a 12-point titration series, were incubated with cells for 48 hours and the read out was cell viability (CellTiter-Glo from Promega). These initial experiments were used to select appropriate concentrations of each single agent for subsequent two-drug matrix combinations such that the concentrations in the matrices would span both activity and non-activity.
# Cells, in the log phase of growth, were seeded in 5 uL of RPMI plus 5% FBS, […] L-glutamine, 100 U/ml penicillin and 100 ug/ml streptomycin into 1536-well solid-bottom white tissue culture treated Greiner Bio One Plates (789173-F) using a MultiDrop Combi (Thermofisher Scientific) dispenser and a small sterile cassette. One column was media alone to be used as a :"no cells" control. The plates were then covered with sterilized stainless steel gasketed lids from Kalypsys. After allowing cells to attach for 4 hours, 23 nL of test compound or control (negative control DMSO and positive control 9.2 uM Bortezomib-final) were added from a 1536-well polypropylene compound source plate to each well using a 1536 head pin tool from Kalypsys. Cells were then incubated for 48 hours at 37C, 95% relative humidity and 5% CO2. After 48 hours, plates were removed from the incubator and 3 uL of CellTiter-Glo (Promega) was added using an Aurora Flying Reagent Dispenser Bioraptor. Plates were incubated at room temperature for 10 minutes prior to reading the luminescence on the Viewlux (PerkinElmer). The relative luciferase units are used to calculate the percent activity using the activity of DMSO in the cells and no cells columns for normalization of no inhibition and full inhibition respectively.
# Potency is the fitted concentration of half-maximal effect.
row,SMILES,Potency
1,CCOC(CN1C(=O)[C@](CC(=O)Nc2ccc(C)cc2)(NC(=O)Nc2ccc(C)cc2)c2ccccc21)OCC,inactive
2,CN1CCN(CCOc2cc(OC3CCOCC3)c3c(Nc4c(Cl)ccc5c4OCO5)ncnc3c2)CC1,29.6 µM (active)
3,CC1CCC(C(=O)N(c2cc(C#CC(C)(C)C)sc2C(=O)O)C2CCC(O)CC2)CC1 (stereo not given),inactive
4,CC(C)(Cc1ccc2ccccc2c1)NC[C@@H](O)COc1cccc(Cl)c1C#N,14.8 µM (active)
5,O=C(O)c1cc(O)c2c(c1)C(=O)c1cccc(O)c1C2=O,inactive
6,CC(C)(C)C(=O)Oc1ccc2c(c1)nc(NC(=O)c1cccc([N+](=O)[O-])c1)n2CCCO,inactive
7,CO[C@H]1C=CC=C(C)C(=O)NC2=CC(=O)C(NCCN(C)C)=C(C[C@@H](C)C[C@H](OC)[C@@H](O)[C@@H](C)C=C(C)[C@@H]1OC(N)=O)C2=O,0.0469 µM (active)
8,C[N+]1(C)[C@@H]2CC(OC(=O)[C@H](CO)c3ccccc3)C[C@H]1[C@H]1O[C@@H]12 (stereo not given in full),inactive
9,NC(=O)[C@@H](CCC(F)(F)F)N(Cc1ccc(-c2ncon2)cc1F)S(=O)(=O)c1ccc(Cl)cc1,14.8 µM (active)
10,O=C(CCc1ccc(O)cc1)c1c(O)cc(O)cc1O[C@@H]1O[C@H](CO)[C@H](O)[C@H](O)[C@H]1O,inactive
11,O=C(CCN1CCN(C(=O)OCc2cc(Cl)cc(Cl)c2)CC1)c1ccc2[nH]c(=O)oc2c1,inactive
12,CC(=Cc1ccccc1)C=C1SC(=S)N(CC(=O)O)C1=O,inactive
13,Cc1nnc(C(C)C)n1C1C[C@H]2CC[C@@H](C1)N2CC[C@H](NC(=O)C1CCC(F)(F)CC1)c1ccccc1 (stereo not given in full),26.4 µM (active)
14,Cc1cc(OCCCc2c(C(=O)O)n(Cc3cccnc3)c3c(-c4c(COc5ccc(N6CCN([S+](C)(=O)[O-])CC6)cc5)nn(C)c4C)cccc23)cc(C)c1Cl,23.5 µM (active)
15,Cc1ccc(/C=N/NC(=O)c2ccccc2Oc2ccccc2)o1,inactive
16,CC[C@@]1(O)C[C@H](O[C@H]2C[C@H](N(C)C)[C@H](O[C@H]3C[C@H](O)[C@H](O[C@H]4CCC(=O)[C@H](C)O4)[C@H](C)O3)[C@H](C)O2)c2c(cc3c(c2O)C(=O)c2c(O)cccc2C3=O)[C@@H]1C(=O)OC,inactive
17,CC[C@H]1OC(=O)[C@H](C)[C@@H](O[C@H]2C[C@@](C)(OC)[C@@H](O)[C@H](C)O2)[C@H](C)[C@@H](O[C@@H]2O[C@H](C)C[C@H](N(C)C)[C@@H]2O)[C@](C)(O)C[C@@H](C)CN(C)[C@H](C)[C@@H](O)[C@]1(C)O,13.2 µM (active)
18,O=C(NCc1ccccc1)c1csc(Nc2ccncn2)n1,18.7 µM (active)
19,C[C@]12CC[C@@H]3c4ccc(O)cc4C[C@@H](CCCCCCCCCS(=O)CCCC(F)(F)C(F)(F)F)[C@H]3[C@H]1CC[C@H]2O (stereo not given in full),inactive
20,Cc1c(NC(=O)c2ccc(C(C)(C)C)cc2)cccc1-c1cn(C)c(=O)c(Nc2ccc(C(=O)N3CCOCC3)cc2)n1,20.9 µM (active)

row,SMILES,Potency
1,O=C1c2c(O)cc(O)cc2O[C@H](c2cc(O)c(O)c(O)c2)[C@H]1O,inactive
2,CCc1ccc(OCc2ccccc2C(=O)Nc2ccc3nc(C)cc(N)c3c2)cc1,9.35 µM (active)
3,Cc1nc(N)sc1-c1ccnc(Nc2ccc(N3CCOCC3)cc2)n1,16.6 µM (active)
4,CC(C)(C)NC(=O)Nc1cccc(Nc2ncc(F)c(NC(C)(C)CO)n2)c1,2.35 µM (active)
5,O=C(O)c1c(Cl)c(Cl)c(Cl)c(Cl)c1-c1c2cc(I)c(=O)c(I)c-2oc2c(I)c(O)c(I)cc12,18.7 µM (active)
6,COc1ccc2cccc(CCNC(C)=O)c2c1,inactive
7,CC(=O)N(C)C1(c2ccccc2)CCN(CCC[C@]2(c3ccc(Cl)c(Cl)c3)CCCN(C(=O)c3ccccc3)C2)CC1,26.4 µM (active)
8,O=C(O)c1ccc(-c2cc3cccnc3c(-c3ccc4nonc4c3)n2)cc1,26.4 µM (active)
9,COc1ccc(Cc2nccc3cc(OC)c(OC)cc23)cc1OC,23.5 µM (active)
10,Nc1nc(F)nc2c1ncn2[C@@H]1O[C@H](COP(=O)(O)O)[C@@H](O)[C@H]1O,16.6 µM (active)
11,CCOC1OC(=O)C[C@H]1NC(=O)[C@@H]1CCCN1C(=O)[C@@H](NC(=O)c1ccc(N)c(Cl)c1)C(C)(C)C (stereo not given in full),inactive
12,N[C@@]1(C(=O)O)CS(=O)(=O)[C@H]2[C@H](C(=O)O)[C@H]21,18.7 µM (active)
13,Nc1ncnc2c1ncn2[C@@H]1O[C@@H](CO)[C@H](O)[C@H]1O,inactive
14,Cn1c(N2CCCCS2(=O)=O)nc(C(=O)NCc2ccc(F)cc2)c(O)c1=O,23.5 µM (active)
15,CO[C@H]1C(=O)[C@]2(C)[C@@H](OC)C[C@H]3OC[C@@]3(OC(C)=O)[C@H]2[C@H](OC(=O)c2ccccc2)[C@]2(O)C[C@H](OC(=O)[C@H](O)[C@@H](NC(=O)OC(C)(C)C)c3ccccc3)C(C)=C1C2(C)C,inactive
16,O=c1cc(CN2CCOCC2)occ1OCCCCCSc1ccnc2cc(C(F)(F)F)ccc12,18.7 µM (active)
17,COc1ccc2c(Oc3ccc(NC(=O)c4c(C)n(CC(C)(C)O)n(-c5ccccc5)c4=O)nc3)ccnc2c1,18.7 µM (active)
18,COc1ccc(C2Sc3ccccc3N(CCN(C)C)C(=O)C2OC(C)=O)cc1 (stereo not given),inactive
19,COc1ccc(-c2coc3cc(O)cc(O)c3c2=O)cc1,inactive
20,COc1cc(O)c2c(c1)C(=O)c1cc(C)cc(O)c1C2=O,inactive
